Source: PubChem BioAssay (NCI)
Several values for one entry are separate records, joined by “and”; a condition that tells them apart may be missing. Equal values may be shown once. About 79,000 compounds went through this panel and 15% of them were active in at least one assay; those are over-represented in the sample as a whole. A structure can be active in one record and inactive in another. Activity calls are given as the source filed them. No stated cut-off is given here; in the data, active means growth inhibition above about 70%; inactive means the rest.

Legend:
[1] = NCI Yeast Anticancer Drug Screen. Data for the rad50 strain (AID 155);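 further: 0% = growth of vehicle-only cultures of the same strain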; details: S. cerevisiae rad50 strain growth inhibition, stronger effect = higher value
Method in brief: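 Inhibition values express reduced yeast growth in compound-treated cultures relative to vehicle-treated controls.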

[2] = NCI Yeast Anticancer Drug Screen. Data for the mec2-1 strain (AID 157); details: S. cerevisiae mec2-1 strain, stronger effect = higher value
Method in brief: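 Each compound was tested on mec2-1 yeast, a strain altered in DNA damage repair or cell cycle control. Growth inhibition is reported relative to vehicle.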

[3] = NCI Yeast Anticancer Drug Screen. Data for the sgs1 mgt1 strain (AID 161);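 further: 0% = growth of cultures given vehicle only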; details: S. cerevisiae sgs1 mgt1 strain, stronger effect = higher value
Method in brief: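 Read-out: growth inhibition vs vehicle controls. Cells: mutant yeast strain deficient in DNA damage repair.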

[4] = NCI Yeast Anticancer Drug Screen. Data for the cln2 rad14 strain (AID 165);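 further: 0% = growth equal to vehicle treated cultures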; details: S. cerevisiae cln2 rad14 strain, stronger effect = higher value
Method in brief: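 Test compounds were added to cln2 rad14 yeast cultures; inhibition of growth was then determined by comparison with vehicle treatment.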

[5] = NCI Yeast Anticancer Drug Screen. Data for the bub3 strain (AID 167); details: S. cerevisiae bub3 mutant strain, stronger effect = higher value
Method in brief: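 Steps: expose the mutant yeast strain to compound; grow alongside vehicle-treated cultures; measure growth; express inhibition against the vehicle cultures.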

[6] = NCI Yeast Anticancer Drug Screen. Data for the mlh1 rad18 strain (AID 175); details: S. cerevisiae mlh1 rad18 strain growth inhibition, stronger effect = higher value
Method in brief: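 Inhibition values reflect reduced growth of mutant yeast versus vehicle-treated controls following compound exposure; the mutations affect DNA damage repair.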

[7] = at 5.0 µM (retest, dose inferred, filed as 0.5)
[8] = at 50.0 µM (retest, dose inferred, filed as 5.0)

Measured: growth inhibition

Cc1ccc(C#CCN2CCCCC2)cn1
inactive: [1]; [7] -142% | [1]; [8] -82% | [1]; at 50.0 µM 4.45% | [2]; [7] -77% | [2]; [8] -47% | [2]; at 50.0 µM 11.1% | [3]; [7] -64% | [3]; [8] -22% | [3]; at 50.0 µM 22.8% | [4]; [7] -60% | [4]; [8] -46% | [4]; at 50.0 µM 69.2% | [5]; [7] -66% | [5]; [8] -54% | [5]; at 50.0 µM -0.5% | [6]; [7] -138% | [6]; [8] -87% | [6]; at 50.0 µM 11.7%

ClCCN(CCCl)B(N(CCCl)CCCl)N(CCCl)CCCl
inactive: [1]; [7] -1% | [1]; [8] -6% | [2]; [7] -23% | [2]; [8] 0% | [3]; [7] -11% | [3]; [8] 10% | [4]; [7] 0% | [4]; [8] -2% | [5]; [7] 3% | [5]; [8] -6% | [6]; [7] -13% | [6]; [8] -26%
active: [1]; at 50.0 µM 98.8% | [2]; at 50.0 µM 99.3% | [3]; at 50.0 µM 99.1% | [4]; at 50.0 µM 99.2% | [5]; at 50.0 µM 98.8% | [6]; at 50.0 µM 99.3%

CCC(C)(C)c1ccc(O)cc1
inactive: [1]; [7] -1% | [1]; [8] 16% | [1]; at 50.0 µM -19.3% and 59.8% | [2]; [7] -3% | [2]; [8] 0% | [2]; at 50.0 µM -17.4% and 40.9% | [3]; [7] -10% | [3]; [8] 5% | [3]; at 50.0 µM -10.9% and 63% | [4]; [7] 1% | [4]; [8] -4% | [4]; at 50.0 µM -15.2% and -13.6% | [5]; [7] 2% | [5]; [8] 7% | [5]; at 50.0 µM -28.6% and 38.3% | [6]; [7] -2% | [6]; [8] 11% | [6]; at 50.0 µM -17.7% and 64.5%

CC[CH2][Sn]([F])([F])[CH2]CC
active: [1]; [8] 94% | [1]; at 50.0 µM 83% | [2]; [8] 97% | [2]; at 50.0 µM 87.7% | [3]; [8] 94% | [3]; at 50.0 µM 84.7% | [4]; [8] 91% | [4]; at 50.0 µM 83.5% | [5]; [8] 96% | [5]; at 50.0 µM 81.2% | [6]; [8] 95% | [6]; at 50.0 µM 86.5%
inactive: [1]; [7] 20% | [2]; [7] 12% | [3]; [7] 11% | [4]; [7] 17% | [5]; [7] 14% | [6]; [7] 13%

O=P(c1ccccc1)(c1ccccc1)c1ccccc1.O=P(c1ccccc1)(c1ccccc1)c1ccccc1.S=C=[N][Sn]([N]=C=S)([N]=C=S)[c]1ccccc1
active: [1]; [8] 98% | [1]; at 50.0 µM 99.5% | [2]; [8] 99% | [2]; at 50.0 µM 99.5% | [3]; [8] 99% | [3]; at 50.0 µM 99% | [4]; [8] 98% | [4]; at 50.0 µM 97.8% | [5]; [8] 99% | [5]; at 50.0 µM 99.2% | [6]; [7] 72% | [6]; [8] 99% | [6]; at 50.0 µM 97.7%
inactive: [1]; [7] 58% | [2]; [7] 21% | [3]; [7] 62% | [4]; [7] -2% | [5]; [7] -2%

Cc1cc(O)c2c(c1)C(=O)C13C(=C2O)C(=O)C2C(O)C1C1C(O)C3C(=O)C3=C(O)c4c(O)cc(C)cc4C(=O)C321 (centres undefined)
inactive: [1]; [7] 18% | [1]; [8] 44% | [1]; at 50.0 µM 69.7% | [2]; [7] 57% | [2]; [8] 46% | [3]; [7] 40% | [3]; [8] 48% | [4]; [7] 64% | [4]; [8] 47% | [4]; at 50.0 µM 60.1% | [6]; [7] 34% | [6]; [8] 42% | [6]; at 50.0 µM 69%
active: [2]; at 50.0 µM 76.2% | [3]; at 50.0 µM 79.5% | [5]; [7] 88% | [5]; [8] 70% | [5]; at 50.0 µM 80.2%

Cc1ccc(C(=O)OC(C(=O)O)C(OC(=O)c2ccc(C)cc2)C(=O)O)cc1 (centres undefined) (tested in a mixture with another compound)
12.3% (inactive) and 92.5% (active): [6]; at 50.0 µM
23.3% (inactive) and 93% (active): [5]; at 50.0 µM
21.2% (inactive) and 93.8% (active): [3]; at 50.0 µM
-1.75% (inactive) and 91.3% (active): [4]; at 50.0 µM
inactive: [1]; [7] 15% | [2]; [7] -7% | [2]; [8] 61% | [3]; [7] 28% | [4]; [7] 34% | [5]; [7] -10% | [6]; [7] 19%
active: [1]; [8] 79% | [3]; [8] 70% | [4]; [8] 77% | [5]; [8] 88% | [6]; [8] 86%
9% (inactive) and 93.7% (active): [2]; at 50.0 µM
6.35% (inactive) and 92.2% (active): [1]; at 50.0 µM

CC(C)C1(NC(=O)C2C=C3c4cccc5[nH]cc(c45)CC3N(C)C2)OC2(O)C3CCCN3C(=O)C(Cc3ccccc3)N2C1=O (centres undefined)
inactive: [1]; [7] 0% | [2]; [7] -47% | [3]; [7] -2% | [4]; [7] -8% | [5]; [7] -4% | [6]; [7] -2%
active: [1]; [8] 94% | [1]; at 50.0 µM 96.2% | [2]; [8] 92% | [2]; at 50.0 µM 97.1% | [3]; [8] 89% | [3]; at 50.0 µM 98.2% | [4]; [8] 95% | [4]; at 50.0 µM 94.5% | [5]; [8] 95% | [5]; at 50.0 µM 96.8% | [6]; [8] 97% | [6]; at 50.0 µM 97%
